Compounds without any hit were thinned out: in the full panel of roughly 83,000, 20% have a hit.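 Interpretation: 100, growth as untreated; towards 0, rising growth inhibition; 0, no net growth; 0 to -100, cell death. Compounds scoring below 10 were considered active.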 Unmarked numbers belong to inactive results. Activity calls are given as the source filed them.

The assay has as its system NCI/ADR-RES ovarian. Put plainly: NCI-60 one-dose screen, 48 h (100 = growth as untreated, 0 = no growth, -100 = all killed). As to conditions: 10 µM unless noted. On the procedure: Growth inhibition of the NCI/ADR-RES human […] tumor cell line is measured as a screen for anti-cancer activity. Cells are grown in 96 well plates and exposed to the test compound for 48 hours. Compounds are tested at a single concentration, which is 10^-5 M for most compounds. The reported endpoint is percent growth (GI% or GIPRCNT), where numbers from 0 - 100% represent growth inhibition, and numbers from -100% - 0 represent cell death. For example, a value of 40 represents 60% growth inhibition. A value of 0 means no net growth occurred over the course of the experiment. A value of -40 indicates 40% of cells at the beginning of the experiment died by the end of the experiment. A value of -100 means all cells are dead at the end of the experiment.
NCI-60 Human Tumor Cell Lines Screen was performed using the standard one-dose NCI protocol, which is described in more detail at https://dtp.cancer.gov/discovery_development/nci-60/default.htm.
Compounds with GIPRCNT values below 10 were considered active. Activity score was based on GIPRCNT using the following formula: […]
Score is 0 for GIPRCNT values of 100 or above, 50 for GIPRCNT values of 0, and 100 for GIPRCNT values of -100.
Consider `COc1cccc2c1c1nc3cc(C)c(C)cc3nc1n2CCN(C)C`, for which the growth was 25.1%.
With `NS(=O)(=O)c1ccc(CCN2C(=O)c3cc(Cl)c(Cl)cc3C2=O)cc1` the figure was 105%; with `Nc1c(C(=O)Nc2ccnc3ccccc23)sc2nc3c(cc12)CN(Cc1ccccc1)CC3`, 69.2%; with `CCCCCN1C=C/C(=C\C(=O)N(C)c2ccccc2Br)c2ccccc21`, 100%.
Turning to `COc1cc2oc(-c3cccc(C(=O)Nc4ccccc4)c3)cc(=O)c2c(O)c1OC`, the growth was 79.1%.
On to `CC(Oc1ccc(C(=O)O)cc1C(F)(F)F)c1ccc(Oc2ccccc2)cn1` (stereo not given), for which the growth is 75.2%.
With `CCN1CCN(CCNc2nccc(-c3c(-c4cccc(OC)c4)nc4occn34)n2)S1(=O)=O` the figure was 109%; with `O=C1NN(C(=O)c2ccccc2)C(c2ccc(Cl)c(Cl)c2)=C/C1=C\c1ccc([N+](=O)[O-])cc1`, 92.6%.
As to `C=C(C)[C@@H]1CC[C@]2(CN)CC[C@]3(C)[C@H](CC[C@@H]4[C@@]5(C)CCCNC(C)(C)[C@@H]5CC[C@]43C)[C@@H]12`, the growth was -52% (active).
Regarding `COc1ccc(NC(N)=NCCCOc2ccc(F)cc2)cc1`, the growth was 99%.
With `CC(Sc1nc2sc3c(c2c(=O)n1-c1ccc(Cl)cc1)CCCC3)C(=O)Nc1nc(-c2ccc(Br)cc2)cs1` (stereo not given) the figure was 95.6%.
Under `O=C(CCN1CCCC1)Nc1ccc2c(Nc3ccc(Br)cc3)c3ccccc3nc2c1` stands 20.3%.
Under `COc1ccc(/C=N/NC(=O)c2cnn3c2NC(c2ccccc2)C3)cc1OC` (stereo not given) stands 85.5%; under `CCNC(=O)Oc1ccc(/C(=C(\C)c2ccccc2)c2ccc(OCCN3CCCCC3)cc2)cc1`, 66.8%.
As for `CCc1ccc(CNc2ccc(N3CCOCC3)c(C(=O)O)c2)cc1`, the growth was 98.6%.
Under `Cc1cc(C)c(S(=O)(=O)Oc2ccccc2[N+](=O)[O-])c(C)c1` stands 8.3% (active); under `Nc1c(C(=O)Nc2cccc3cnccc23)sc2nc3c(cc12)C(=O)CCC3`, 102%; under `CCOC(=O)Oc1c(OC)cc(C(=O)c2ccc(OC)c(O)c2OC)cc1OC`, -9.66% (active).
Take `O=C(Nc1ccc(F)cc1)Nc1ccc(NC(=O)c2cc(Cl)nc3ccccc23)cc1`: the growth was 99.7%.
Take `O=C(CCN1CCCC1)Nc1ccc2c(NCCc3ccccc3)c3ccccc3nc2c1`: the growth was 71.5%.
Under `COc1cc(/C=N/NC(=O)c2cnn3c2NC(c2ccccc2)C3)ccc1OCc1ccccc1` (stereo not given) stands 35%.
For the compound `C#Cc1cccc(NC(=O)c2cccc(NC(=O)CCl)c2)c1`, the growth was -11.5% [8.25 µM] (active).
Under `CC(C)c1ccc(Nc2ccc3c(OCCCN4CCN(C)CC4)cccc3n2)cc1` stands 82%; under `Fc1ccc(-c2cn3c(nc4ccccc43)c(-c3ccccc3)n2)cc1`, 89.3%; under `CCN1C(=O)N(CC)C2Nn3c(s/c(=C\c4ccc(OC)cc4)c3=O)=NC21` (stereo not given), 44.2%.
Under `C#Cc1cccc(NC(=O)Nc2cccc(NC(=O)CCl)c2)c1` stands -15.1% [8.25 µM] (active); under `O=C(C1CCC1)N1N=C(c2ccc(-n3ccc(C(F)(F)F)n3)cc2)CC1c1ccc[nH]1` (stereo not given), 95.5%.
With `CN(C)CCC(=O)c1ccc([N+](=O)[O-])cc1` the figure was 107%; with `CN[C@@H](C)C(=O)N[C@H]1CCS[C@H]2CC(C)(C)[C@@H](C(=O)N[C@H]3c4ccccc4C[C@H]3OCC#CC#CCO[C@@H]3Cc4ccccc4[C@@H]3NC(=O)[C@H]3N4C(=O)[C@@H](NC(=O)[C@H](C)NC)CCS[C@H]4CC3(C)C)N2C1=O`, 109%; with `Cn1c(-c2c(N)n(CCCN3CCOCC3)c3nc(C#N)c(C#N)nc23)nc2ccccc21`, 78.6%.
`N#C/C(=C\c1ccccn1)c1nc2cc(Cl)ccc2s1`: the growth was 77%.
Consider `CC(C)(C)CC(C)(C)n1nnnc1C(NC12CC3CC(CC(C3)C1)C2)c1ccccc1` (stereo not given), for which the growth is 86.1%.
Under `O=S(=O)(NCCCNc1nccc(-c2c(-c3cccc(F)c3)nc3sccn23)n1)c1cccc2ccccc12` stands 47.1%.
Under `c1ccc2c(-c3nccs3)c[nH]c2c1` stands 103%; under `CC1(C)NCCC[C@]2(C)[C@H]3CC[C@@H]4[C@H]5[C@H](C(=O)/C=C/c6ccco6)CC[C@]5(CO)CC[C@@]4(C)[C@]3(C)CC[C@@H]12`, 95.2%; under `C=C(C)[C@@H]1CC[C@]2(C(=O)N[C@H](CO)Cc3ccccc3)CC[C@]3(C)[C@H](CC[C@@H]4[C@@]5(C)CCCNC(C)(C)[C@@H]5CC[C@]43C)[C@@H]12`, -67.6% (active).
With `O=C(CSc1nc2ccccc2[nH]1)NCc1ccccc1` the figure was 102%; with `C=CCN1C(=O)/C(=C/C(=O)OC)S/C1=N\NC(=O)c1cc2ccc1/C=C\c1ccc(cc1)/C=C\2`, 89.5%.
As for `CN1CCN(C(=O)[C@]23CCC(C)(C)C[C@H]2C2=CC[C@@H]4[C@@]5(C)C/C(=C/c6ccncc6)C(=O)C(C)(C)[C@@H]5CC[C@@]4(C)[C@]2(C)CC3)CC1`, the growth is 56.3%.
Under `COc1cc(/C=C2\COc3ccc(-c4ccccc4)cc3C2=O)cc(OC)c1` stands 61%.

Source of the values: PubChem BioAssay (NCI).
